Drawing on PubChem BioAssay (NCATS), this text covers Potency and outcome for 13 molecules.

Structures are written as SMILES. Inconclusive results are not listed. A call without a number means that no potency is given here. The source made the active and inactive calls. Calls come from the whole dose curve; as a rule, active = well fitted curve in the direction sought with a large enough effect; inconclusive = small, poorly fitted or top-dose-only effect, or another doubt; inactive = no such curve, though single readings can be large; an effect the other way counts as inactive or inconclusive.

Test [1] has as its system Zika virus NS2B-NS3 protease. Nature of the test: Primary screen GU AMC qHTS for Zika virus inhibitors (AID 1347154). Note: nearly all actives have a fitted effect of over 70% in size. The gist of the method: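 Unlinked Zika NS2B hydrophilic domain/NS3 protease domain noncovalent complex (25 nM final) in 10 mM Tris-HCl pH 8.0, 0.01% Tween 20, with AMC peptide substrate. Fluorescence (ex 340, em 450 nm) change over 15 min, room temperature; percent inhibition fitted to 4-parameter Hill equation.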
A general note: qHTS replaces the single test concentration by a dilution series.

A short description of test [2]: Confirmatory screen GU Rhodamine qHTS for Zika virus inhibitors qHTS (AID 1347157). Note: nearly all actives have a fitted effect of over 70% in size. Note: potency is the fitted concentration of half-maximal effect. The gist of the method: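 Enzyme 25 nM in Tris-HCl pH 8.0 + 0.01% Tween 20; compounds up to 114 microM, 15 min RT dark; + Rhod110 substrate 1.5 microM; read t0 and 15 min; delta fluorescence → % inhibition → 4-parameter Hill fit.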
Test [3] deals with Zika virus NS2B-NS3 protease (unlinked complex). Briefly: Primary screen GU Rhodamine qHTS for Zika virus inhibitors: Unlinked NS2B-NS3 protease assay (AID 1347159). Note: nearly all actives have a fitted effect of over 60% in size. The gist of the method:
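Noncovalent NS2B hydrophilic domain/NS3 protease complex (25 nM final) in 10 mM Tris-HCl pH 8.0, 0.01% Tween 20, preincubated 15 min with compounds (up to 114 microM), then 1.5 microM Rhodamine110 substrate. Fluorescence change over 15 min fitted to 4-parameter Hill.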

Test [4] deals with Zika virus NS2B-NS3 protease (linked construct). Nature of the test: Primary screen NINDS Rhodamine qHTS for Zika virus inhibitors (AID 1347160). Note: nearly all actives have a fitted effect of over 55% in size. The gist of the method: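 Purified NS2B-NS3 protease with the NS2B hydrophilic domain joined by a flexible linker (25 nM) in 10 mM Tris-HCl pH 8.0, 0.01% Tween 20, preincubated 15 min at RT with compound; Rhodamine110 peptide substrate 1.5 µM; fluorescence change over 15 min; 4-parameter Hill fit.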

As for `O=C(O)CCc1nc2ccccc2[nH]1`, in test [1], the Potency entry is “inactive”.
`Cc1c(-c2ccccc2)oc2c(C(=O)OCCN3CCCCC3)cccc2c1=O`: the Potency entry in test [1] was “inactive”.
As to `CCOC(=O)C(C#N)=C(c1ccccc1)c1ccccc1`, the Potency result in test [1] was “inactive”.
Turning to `Cc1c[nH]c2ccccc12`, the Potency entry in test [1] was “inactive”.
Still for that read-out and setting: the result for `Cc1cn([C@H]2C[C@H](F)[C@@H](CO)O2)c(=O)[nH]c1=O` reads “inactive”.
Regarding `CC(C)Nc1cccnc1N1CCN(C(=O)c2cc3cc(NS(C)(=O)=O)ccc3[nH]2)CC1`, the Potency entry in test [1] is “inactive”.
The same measure, in the same setting: the result for `FC1(F)C(F)(F)C(F)(F)C2(F)C(F)(F)C(F)(F)C(F)(F)C(F)(F)C2(F)C1(F)F` (stereo not given) reads “inactive”; that for `NC(=S)N/N=C/c1cccnc1`, “inactive”; that for `CC1(C)OC[C@@H]2O[C@@]3(C(=O)O)OC(C)(C)O[C@H]3[C@@H]2O1`, “inactive”.
As for `C=C[C@H]1CN2CC[C@H]1C[C@H]2[C@H](O)c1ccnc2ccc(OC)cc12`, the Potency result in test [2] was “inactive”. Besides, the call in test [3] was inactive.
As for `Oc1c(Cl)cc(Cl)c(Cl)c1Cc1c(O)c(Cl)cc(Cl)c1Cl`, the Potency in test [2] was 15.8 µM (active).
Regarding `CC[C@]12CCCN3CCc4c(n(c5ccccc45)C(=O)C1)[C@@H]32`, the molecule was classed as inactive in test [3] and in test [4].
`O=C1[C@H](CC[C@H](O)c2ccc(F)cc2)[C@@H](c2ccc(O)cc2)N1c1ccc(F)cc1`: the molecule was classed as inactive in test [4].
